Experimental data published in PubChem BioAssay (EPA / NIEHS).
Inconclusive results are not listed. Activity calls are given as the source filed them. Rule for the calls, unless noted: active = hit-call score of the fitted dose curve at least 0.9, where 1 is the maximum; inconclusive = response in the unintended direction; inactive = score below 0.9.

Assays:
[1] = read-out: ABC Transporter (ABCB11), ABCB11 (gene 8647); assay: CLD_ABCB11_6hr: CellzDirect (CLD) Gene Expression Assay for ABC Transporter (ABCB11) at 6 hours (AID 2283675);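 note: hits raise ABCB11 mRNA level so AC50 marks induction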
Summary of the method: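 Human primary hepatocytes (two donor preparations) given fresh chemical daily at multiple concentrations, vehicle 0.2% DMSO. ABCB11 mRNA induction measured 6 h after dosing by qNPA chemiluminescence versus DMSO; cytotoxicity annotated from morphology.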

[2] = CLD_ACTIN_6hr: CellzDirect (CLD) Gene Expression Assay for Baseline Control (Actin) at 6 hours (AID 2283676);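 note: active means increased actin mRNA relative to DMSO vehicle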
Summary of the method: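 Primary human hepatocytes dosed with fresh chemical solutions (vehicle 0.2% DMSO), harvested at 6 h. Actin mRNA quantified by quantitative nuclease protection assay with chemiluminescent read-out, as background control relative to DMSO.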

[3] = read-out: Cytochrome P450 2B6 (Homo sapiens) (UniProt P20813); assay: CLD_CYP2B6_6hr: CellzDirect (CLD) Gene Expression Assay for xenobiotic metabolism (CYP2B6) at 6 hours (AID 2283677);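 note: actives raise CYP2B6 transcript above DMSO baseline so AC50 marks an inducer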
Summary of the method: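 Primary human hepatocytes dosed with chemicals at multiple concentrations, vehicle 0.2% DMSO; CYP2B6 mRNA induction measured 6 h after dosing by quantitative nuclease protection assay with chemiluminescence, gain of signal fitted relative to DMSO.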

[4] = read-out: Cytochrome P450 2C19 (Homo sapiens) (UniProt P33261); assay: CLD_CYP2C19_6hr: CellzDirect (CLD) Gene Expression Assay for xenobiotic metabolism (CYP2C19) at 6 hours (AID 2283678)
Summary of the method: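 Primary human hepatocytes from two donor preparations were dosed daily, with 0.2% DMSO as vehicle, and harvested 6 h after dosing. CYP2C19 mRNA induction was measured by qNPA chemiluminescence and fitted as gain of signal against DMSO.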

[5] = CCTE_Padilla_ZF_144hpf_TERATOSCORE: (Legacy) CCTE's 144 Hour Post-fertilization zebrafish Assay Teratoscore, Padilla Lab (AID 2283679; active = hit-call score of the fitted dose curve at least 0.9, where 1 is the maximum; inactive = score below 0.9;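 for AC50: zebrafish embryos with chorions exposed by immersion from 6-8 hpf to 5 dpf with daily renewal; teratogenicity score from eye scoring of death hatching and malformations at 144 hpf; higher score means more developmental defects relative to DMSO baseline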)
Summary of the method: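 Larvae scored by eye at 144 hpf for death, hatching and malformations after a day in clean Hanks'. Before that, daily-renewed exposure at 80 uM (0.4% DMSO, 26C) from roughly 6-8 hpf through 5 dpf, 4 embryos per chemical.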

[6] = read-out: Glyceraldehyde-3-phosphate dehydrogenase (Homo sapiens) (UniProt P04406); assay: CLD_GAPDH_6hr: CellzDirect (CLD) Gene Expression Assay for Baseline Control (Glyceraldehyde 3-phosphate dehydrogenase) at 6 hours (AID 2283681);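 note: active means increased signal relative to DMSO vehicle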
Summary of the method: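 Primary human hepatocytes from two donor preparations, dosed at multiple concentrations with 0.2% DMSO vehicle; GAPDH mRNA measured 6 h after dosing by chemiluminescent quantitative nuclease protection assay (qNPA) on denatured lysates. Serves as background control; cytotoxicity annotated by morphology.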

[7] = read-out: Broad substrate specificity ATP-binding cassette transporter ABCG2 (Homo sapiens) (UniProt Q9UNQ0); assay: CLD_ABCG2_24hr: CellzDirect (CLD) Gene Expression Assay for ABC Transporter (ABCG2) at 24 hours (AID 2283685)
Summary of the method: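 Primary human hepatocytes were dosed daily with ToxCast chemicals at multiple concentrations (vehicle 0.2% DMSO). ABCG2 mRNA was measured at 24 h by qNPA chemiluminescence; induction was scored as gain of signal versus DMSO.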

[8] = read-out: Cytochrome P450 2B6 (Homo sapiens) (UniProt P20813); assay: CLD_CYP2B6_24hr: CellzDirect (CLD) Gene Expression Assay for xenobiotic metabolism (CYP2B6) at 24 hours (AID 2283686)
Summary of the method: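 Primary human hepatocytes dosed daily for two days with fresh solutions, harvested at 24 hours; mRNA induction quantified by qNPA chemiluminescence, gain of signal vs 0.2% DMSO vehicle. Cytotoxicity annotated from phase-contrast morphology.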

[9] = read-out: Cytochrome P450 2C9 (Homo sapiens) (UniProt P11712); assay: CLD_CYP2C9_24hr: CellzDirect (CLD) Gene Expression Assay for xenobiotic metabolism (CYP2C9) at 24 hours (AID 2283688)
Summary of the method: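 Primary human hepatocytes from two donor preparations, dosed daily for two days at multiple concentrations; vehicle 0.2% DMSO. CYP2C9 mRNA induction at 24 h measured by qNPA chemiluminescence relative to DMSO; cytotoxicity annotated from morphology.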

[10] = read-out: Cytochrome P450 3A4 (Homo sapiens) (UniProt P08684); assay: CLD_CYP3A4_24hr: CellzDirect (CLD) Gene Expression Assay for xenobiotic metabolism (CYP3A4) at 24 hours (AID 2283689)
Summary of the method: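 Primary human hepatocytes from two donors dosed daily with fresh compound for two days, 0.2% DMSO vehicle. CYP3A4 mRNA at 24 hr by qNPA chemiluminescence; gain-of-signal fit versus DMSO, cytotoxicity flagged by morphology.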

[11] = read-out: organic anion transporter (SLCO1B1), SLCO1B1 (gene 10599); assay: CLD_SLCO1B1_24hr: CellzDirect (CLD) Gene Expression Assay for organic anion transporter (SLCO1B1) at 24 hours (AID 2283690)
Summary of the method: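 Primary human hepatocytes (two donor preparations) dosed daily for two days with chemicals at multiple concentrations, 0.2% DMSO vehicle. SLCO1B1 mRNA at 24 h measured by qNPA chemiluminescence; induction fitted relative to DMSO.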

[12] = read-out: alkyl and aryl transferase (GSTA2), GSTA2 (gene 2939); assay: CLD_GSTA2_24hr: CellzDirect (CLD) Gene Expression Assay for alkyl and aryl transferase (GSTA2) at 24 hours (AID 2283693)
Summary of the method: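 Primary human hepatocytes (two donor preparations) dosed daily for two days with chemicals at multiple concentrations (vehicle 0.2% DMSO); GSTA2 mRNA at 24 h measured by qNPA chemiluminescence, gain-of-signal versus DMSO.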

[13] = read-out: HMG-CoA synthase (HMGCS2), HMGCS2 (gene 3158); assay: CLD_HMGCS2_6hr: CellzDirect (CLD) Gene Expression Assay for HMG-CoA synthase (HMGCS2) at 6 hours (AID 2283682);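 note: actives raise HMGCS2 transcript above the 0.2% DMSO vehicle baseline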
Summary of the method: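 Primary human hepatocytes dosed daily with fresh chemical, 0.2% DMSO vehicle; HMGCS2 mRNA measured at 6 h by qNPA chemiluminescence. Gain of signal fitted against DMSO; cytotoxicity flagged from phase-contrast morphology.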

[14] = read-out: xenobiotic metabolism (CYP1A2), CYP1A2 (gene 1544); assay: CLD_CYP1A2_24hr: CellzDirect (CLD) Gene Expression Assay for xenobiotic metabolism (CYP1A2) at 24 hours (AID 2283683)
Summary of the method: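 Primary human hepatocytes from two donor preparations dosed daily with multiple concentrations of chemical, 0.2% DMSO vehicle. CYP1A2 mRNA at 24 h quantified by qNPA chemiluminescence; gain of signal analyzed relative to DMSO. Cytotoxicity flagged by phase-contrast morphology.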

[15] = read-out: ABC Transporter (ABCB1), ABCB1 (gene 5243); assay: CLD_ABCB1_24hr: CellzDirect (CLD) Gene Expression Assay for ABC Transporter (ABCB1) at 24 hours (AID 2283684)
Summary of the method: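 Primary human hepatocytes, two donor preparations, dosed daily with fresh solutions; vehicle 0.2% DMSO; harvested at 24 h. ABCB1 mRNA measured by quantitative nuclease protection assay (chemiluminescence); morphology-based cytotoxicity annotated.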

[16] = read-out: HMG-CoA synthase (HMGCS2), HMGCS2 (gene 3158); assay: CLD_HMGCS2_24hr: CellzDirect (CLD) Gene Expression Assay for HMG-CoA synthase (HMGCS2) at 24 hours (AID 2283691)
Summary of the method: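 Primary human hepatocytes from two donor preparations, dosed daily with fresh solutions; vehicle 0.2% DMSO, 24 h harvest. HMGCS2 mRNA quantified by qNPA with S1 nuclease digestion and chemiluminescence; gain fitted versus DMSO, cytotoxicity annotated by morphology.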

[17] = read-out: Cytochrome P450 3A4 (Homo sapiens) (UniProt P08684); assay: CLD_CYP3A4_6hr: CellzDirect (CLD) Gene Expression Assay for xenobiotic metabolism (CYP3A4) at 6 hours (AID 2283680)
Summary of the method: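 Primary human hepatocytes (two donor preparations) dosed; CYP3A4 mRNA harvested at 6 h and quantified by qNPA chemiluminescence. Gain of signal fitted against 0.2% DMSO vehicle; cytotoxicity flagged by phase-contrast morphology.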

[18] = read-out: sulfotransferase (SULT2A), SULT2A1 (gene 6822); assay: CLD_SULT2A_24hr: CellzDirect (CLD) Gene Expression Assay for sulfotransferase (SULT2A) at 24 hours (AID 2283694);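 note: potency for increased SULT2A1 mRNA level as induction over DMSO baseline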
Summary of the method: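 Primary human hepatocytes from two donor preparations were dosed daily with fresh solutions, vehicle 0.2% DMSO. At 24 h, lysates went to quantitative nuclease protection (qNPA) with S1 digestion and chemiluminescent readout. Cytotoxicity was annotated from phase-contrast morphology.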

Measured: AC50

Sequence of Cytochrome P450 2C19 (Homo sapiens) (P33261 whole entry, looked up): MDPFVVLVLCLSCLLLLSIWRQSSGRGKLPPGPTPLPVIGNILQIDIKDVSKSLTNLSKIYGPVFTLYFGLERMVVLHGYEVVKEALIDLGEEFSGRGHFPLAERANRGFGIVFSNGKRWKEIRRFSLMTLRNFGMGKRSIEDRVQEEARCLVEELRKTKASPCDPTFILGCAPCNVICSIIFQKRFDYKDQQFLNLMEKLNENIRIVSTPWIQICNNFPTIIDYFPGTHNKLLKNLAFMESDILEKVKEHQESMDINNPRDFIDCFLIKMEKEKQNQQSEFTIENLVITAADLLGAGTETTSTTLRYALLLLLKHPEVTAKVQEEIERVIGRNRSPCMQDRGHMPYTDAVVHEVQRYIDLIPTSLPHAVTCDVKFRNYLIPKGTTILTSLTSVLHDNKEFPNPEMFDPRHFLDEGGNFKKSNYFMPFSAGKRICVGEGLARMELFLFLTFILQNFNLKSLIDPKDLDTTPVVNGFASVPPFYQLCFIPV
Sequence of Glyceraldehyde-3-phosphate dehydrogenase (Homo sapiens) (P04406 whole entry, looked up): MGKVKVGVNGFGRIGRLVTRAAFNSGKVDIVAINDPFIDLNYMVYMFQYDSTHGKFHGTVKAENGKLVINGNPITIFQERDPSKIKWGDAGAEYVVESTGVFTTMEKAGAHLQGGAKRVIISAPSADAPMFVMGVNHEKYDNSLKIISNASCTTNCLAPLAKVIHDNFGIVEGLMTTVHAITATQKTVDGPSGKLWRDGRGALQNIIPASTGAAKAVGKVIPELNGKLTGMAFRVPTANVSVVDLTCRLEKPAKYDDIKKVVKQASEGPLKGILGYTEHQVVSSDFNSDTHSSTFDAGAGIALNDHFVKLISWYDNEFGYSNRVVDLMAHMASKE
Sequence of Broad substrate specificity ATP-binding cassette transporter ABCG2 (Homo sapiens) (Q9UNQ0 whole entry, looked up): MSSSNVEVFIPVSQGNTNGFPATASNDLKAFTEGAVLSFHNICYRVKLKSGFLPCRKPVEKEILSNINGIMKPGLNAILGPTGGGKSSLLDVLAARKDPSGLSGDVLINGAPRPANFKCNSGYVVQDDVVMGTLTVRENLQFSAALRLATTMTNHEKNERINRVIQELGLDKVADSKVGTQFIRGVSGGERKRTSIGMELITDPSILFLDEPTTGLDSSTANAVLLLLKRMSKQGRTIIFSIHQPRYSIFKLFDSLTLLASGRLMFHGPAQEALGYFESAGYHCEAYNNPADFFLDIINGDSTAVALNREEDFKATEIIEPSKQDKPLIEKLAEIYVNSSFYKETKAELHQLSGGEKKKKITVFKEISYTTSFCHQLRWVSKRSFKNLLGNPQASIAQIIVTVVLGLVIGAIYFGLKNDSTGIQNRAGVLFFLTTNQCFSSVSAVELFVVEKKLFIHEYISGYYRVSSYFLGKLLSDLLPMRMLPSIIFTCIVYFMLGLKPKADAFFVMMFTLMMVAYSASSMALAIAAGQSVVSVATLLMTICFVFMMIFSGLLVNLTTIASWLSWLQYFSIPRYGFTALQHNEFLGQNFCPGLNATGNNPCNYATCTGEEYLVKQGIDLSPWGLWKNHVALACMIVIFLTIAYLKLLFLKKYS
Sequence of Cytochrome P450 3A4 (Homo sapiens) (P08684 whole entry, looked up): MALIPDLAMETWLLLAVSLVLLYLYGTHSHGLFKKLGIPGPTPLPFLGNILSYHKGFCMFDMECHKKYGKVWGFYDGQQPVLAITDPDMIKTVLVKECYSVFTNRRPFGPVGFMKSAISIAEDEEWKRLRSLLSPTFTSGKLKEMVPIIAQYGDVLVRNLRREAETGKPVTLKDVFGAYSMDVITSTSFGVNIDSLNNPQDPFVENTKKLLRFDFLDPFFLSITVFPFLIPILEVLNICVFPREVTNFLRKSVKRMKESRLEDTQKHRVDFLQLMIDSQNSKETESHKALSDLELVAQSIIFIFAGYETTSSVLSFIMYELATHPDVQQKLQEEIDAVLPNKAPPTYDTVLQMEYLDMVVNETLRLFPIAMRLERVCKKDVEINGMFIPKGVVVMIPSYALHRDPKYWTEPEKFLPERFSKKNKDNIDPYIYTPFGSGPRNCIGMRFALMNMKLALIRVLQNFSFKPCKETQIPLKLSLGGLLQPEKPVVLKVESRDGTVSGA

N#Cc1c(Cl)cccc1Cl
active: [3] 4.85 µM | [8] 4.46 µM
not listed: [13] | [14] | [15] | [16] | [17] | [18]
inactive: all other assays above

CC(C)N1C(=O)c2ccccc2NS1(=O)=O
active: [13] 0.00735 µM
not listed: [3] | [9] | [11] | [17] | [18]
inactive: all other assays above

CSC(=O)c1c(C(F)F)nc(C(F)(F)F)c(C(=O)SC)c1CC(C)C
active: [3] 2.11 µM | [5] 9.65 µM | [14] 5.33 µM | [8] 1.22 µM | [10] 2.07 µM | [18] 7.07 µM
not listed: [15]
inactive: all other assays above

CCOP(=O)(OCC)Oc1nc(Cl)c(Cl)cc1Cl
active: [3] 7.26 µM | [5] 0.485 µM | [14] 3.42 µM | [8] 0.405 µM
not listed: [10] | [13] | [15] | [17] | [18]
inactive: all other assays above

O=C1C2CC=CCC2C(=O)N1SC(Cl)(Cl)Cl (stereo not drawn)
inactive: [1] | [2] | [6] | [14] | [15] | [7] | [9] | [11] | [12]
active: [5] 1.96 µM

CC1(C)CCC(=Cc2ccc(Cl)cc2)C1(O)Cn1cncn1 (stereo not drawn)
inactive: [1] | [2] | [4] | [7] | [9] | [10]
active: [3] 1.97 µM | [5] 253 µM | [14] 3.47 µM | [8] 3.58 µM

CN=C=S
active: [3] 4.85 µM | [5] 2.93 µM
not listed: [10] | [13] | [15] | [17] | [18]
inactive: all other assays above
